Results taken from PubChem BioAssay AID430 (Sanford-Burnham Center for Chemical Genomics, 2006).
Screen size: about 63,000 compounds; about 1,100 (1.7%) were called active. For the sample, actives were picked, then their nearest neighbours and some compounds at random. Entries with a potency or affinity are not part of this list. A number with no mark means an inactive call. No stated cut-off is given here; in the data, active means cytotoxicity above about 50%; inactive means the rest.

Assay: cytotoxicity in HPDE-C7 cells, cell-based, fluorescence, HTS (AID 430);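 further: cells exposed to compound for 48 hours before viability readout; 0% = vehicle and 100% = reference cytotoxic drug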
Conditions: HPDE-C7 pancreatic duct cells viability, at 10 µM, active compounds read high
`Cc1cc(C)n(-c2c(F)c(F)c(CN3CCOCC3)c(F)c2F)n1` gave a cytotoxicity of -4.7%. For `CC1(C)Nc2ccc(O)cc2-c2c1ssc2=S`, the cytotoxicity was 67.4% (active). `C=CCNc1oc(Cc2cccc3ccccc23)nc1C#N` gave a cytotoxicity of -12%. With `CCSc1cc(C2C(C#N)=C(N)OC(C)=C2C(=O)OC)c(C)o1` (stereo unspecified) the cytotoxicity was 3.5%. In the case of `O=C1c2oc3ccc(Br)cc3c(=O)c2C(c2cccnc2)N1Cc1ccco1` (stereo unspecified), the cytotoxicity is reported as -14.2%. `Cc1cc(Nc2ccccc2)nc(-c2ccccc2O)n1` gave a cytotoxicity of -2.9%. Molecule `CCOc1ccc(C2C(C(=O)c3ccco3)=C(O)C(=O)N2Cc2cccnc2)cc1OC` (stereo unspecified) has a cytotoxicity of 7.1%. Molecule `COc1ccccc1N1CC(O)=C(c2nc3ccccc3c(=O)[nH]2)C1=N` has a cytotoxicity of 26.8%. With `CCCCCC/C(=N/O)c1ccccn1` the cytotoxicity was 51.4% (active). Work on `Cc1ccc(SC/C(O)=C(\C#N)c2nc3ccccc3n2C)cc1` yielded a cytotoxicity of 16.2%. In the case of `Cc1ccc(NC(=O)CSc2nnc(-c3ccco3)c(-c3ccco3)n2)cc1`, the cytotoxicity is reported as 82.6% (active). For `CCOc1cc2[nH]c(=O)n(CCCCC(=O)NC3CCCCCC3)c(=O)c2cc1OCC`, the cytotoxicity was 2.3%. With `COCCNC(=O)c1ccccc1NC(=O)c1ccc(OC)c(OC)c1` the cytotoxicity was -2.2%. `Cc1csc(NC(=O)CSc2nnc(-c3ccc(S(=O)(=O)N4CCCC4)cc3)o2)n1` gave a cytotoxicity of -13.8%. In the case of `O=C1CC(c2ccc(F)cc2)Cc2nc(N3CCN(c4ccccc4)CC3)ncc21` (stereo unspecified), the cytotoxicity is reported as 4.6%. In the case of `COc1cc(-c2nnc(COc3ccc4ccccc4c3)o2)cc(OC)c1OC`, the cytotoxicity is reported as 34.6%. For `Nc1c(C(=O)NCCN2CCOCC2)c2nc3ccccc3nc2n1CCc1ccccc1F`, the cytotoxicity was 0.5%. In the case of `COC(=O)CCCCCNc1ccc(C(=O)OC)cc1N`, the cytotoxicity is reported as -12.1%. `CCOC(=O)Cn1c(-c2nonc2NC(=O)c2ccccc2F)nc2ccccc21` showed a cytotoxicity of 41.5%. In the case of `Cc1ccc(-n2c3c(cc(C(=O)Nc4cccc(C)n4)c2=O)C(=O)CCC3)cc1`, the cytotoxicity is reported as -27.7%. `c1ccc2c(c1)nc(N1CCOCC1)c1c3ccccc3[nH]c21` gave a cytotoxicity of -21.6%. With `CC/C(=N\O)c1ccc(OC)c(OC)c1` the cytotoxicity was -4.4%. `CSc1nc(N)nc(SCC(=O)c2ccccc2)c1C#N` gave a cytotoxicity of 13.7%. Work on `COCC(=O)Nc1nc2n(n1)C(c1ccc(OC)cc1)CC(c1ccc(OC)cc1)N2` (stereo unspecified) yielded a cytotoxicity of 2.7%. For `Cc1c2c(nc3nc4ccccc4n13)CC(C)(C)CC2=O`, the cytotoxicity was 0.8%. In the case of `Fc1ccc(-n2c(-c3ccco3)nc3nc4ccccc4nc32)cc1`, the cytotoxicity is reported as -1.1%. Work on `c1ccc(CSc2nnc(-c3c[nH]c4ccccc34)o2)cc1` yielded a cytotoxicity of -3.6%. With `CCOc1ccccc1NC(=O)CN(c1cc(C)cc(C)c1)S(=O)(=O)c1c(C)noc1C` the cytotoxicity was 6.7%. `CCc1cc(C(=O)COc2ccccc2F)c(O)cc1O` showed a cytotoxicity of 5.5%. In the case of `CN(C)CCOc1nc(-c2ccccc2)nc2c1oc1ccccc12`, the cytotoxicity is reported as 56.4% (active). `Cc1ccc(S(=O)(=O)C2(C(=O)N3CCN(C4CCCCC4)CC3)CC2)cc1` showed a cytotoxicity of 6.1%. Molecule `O=C(Nn1cnnc1)c1cc(-c2ccccn2)nc2ccccc12` has a cytotoxicity of 2.7%. With `CC1=C(C(=O)Nc2ccccc2)C(c2ccco2)C(C#N)=C(SCC(=O)OC(C)C)N1` (stereo unspecified) the cytotoxicity was 42.1%. In the case of `CCc1ccc(C(=O)N2CCN(c3ccc(F)cc3)CC2)s1`, the cytotoxicity is reported as -18.1%. With `COc1ccc(-c2nnc(Nc3nc4c(OC)cccc4s3)o2)cc1` the cytotoxicity was 85.9% (active). `O=S(=O)(c1ccc(Br)s1)N1CCN(c2ccccc2)CC1` gave a cytotoxicity of -10.8%. `COc1ccc(NC(=O)C2CC(=O)NC(Nc3cccc(C)c3)=N2)cc1` (stereo unspecified) showed a cytotoxicity of 5.9%. Work on `COc1cc(CC(=O)NCc2ccc3c(c2)OCO3)cc(OC)c1OC` yielded a cytotoxicity of -7.2%. Molecule `CC(C)OC(=O)CSc1nnc(-c2cnccn2)n1-c1ccc(Cl)cc1` has a cytotoxicity of 9.2%. Work on `CCOC(=O)Nc1ccc2c(c1)N(C(=O)CCN1CCOCC1)c1ccccc1S2` yielded a cytotoxicity of -7.9%. Molecule `CCc1nnc(NC(=O)CSc2nnc(-c3ccccc3OC)n2-c2ccccc2)s1` has a cytotoxicity of -8.7%. Work on `COc1ccc(N2CCN(C(=O)c3cc4c(-c5cccc(OC)c5)nn(C)c4s3)CC2)cc1` yielded a cytotoxicity of -2.7%. For `COCCNC(=O)C(C)OC(=O)c1cc2occc2n1C` (stereo unspecified), the cytotoxicity was -3.5%. For `Cc1c(/C=N/n2cnnc2)c2ccccc2n1CCOc1ccc(Cl)cc1`, the cytotoxicity was 15.9%. `COc1ccc(C2=CC(c3ccc(F)cc3)n3nnnc3N2)cc1` (stereo unspecified) gave a cytotoxicity of -4%. In the case of `COC(=O)c1ccc(Cl)c(NS(=O)(=O)c2ccc3c(c2)OCCO3)c1`, the cytotoxicity is reported as 55.7% (active). Molecule `Cc1ccc(NC(=O)Nc2ccc3c(c2)N(C)C(=O)CS3)nc1` has a cytotoxicity of -4.8%. With `O=C1C2C3C=CC(C3)C2C(=O)N1c1n[nH]c(CCc2ccccc2)n1` (stereo unspecified) the cytotoxicity was 0.1%. In the case of `COc1ccc(C(=O)n2c(-c3ccco3)nc3ccccc32)cc1`, the cytotoxicity is reported as 66.4% (active). In the case of `CCC(=O)Nc1nonc1-c1nc2ccccc2n1N(C(=O)CC)C(=O)CC`, the cytotoxicity is reported as 54.2% (active). `COC(=O)c1sc(NC(=O)COc2ccccc2OC)nc1C` showed a cytotoxicity of -3%.
